About 79,000 compounds went through this panel and 15% of them were active in at least one assay; those are over-represented in the sample as a whole. A number with no mark means an inactive call. Calls of active or inactive are those of the source. Cut-off read from the data, not from the text of the source: active = growth inhibition above about 70%; inactive = the rest.
Experiment: NCI Yeast Anticancer Drug Screen. Data for the sgs1 strain (AID 173);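 note: 0% = growth of vehicle-only control cultures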
Settings: S. cerevisiae sgs1 mutant, stronger effect = higher value
Description: Growth inhibition of yeast strains with defined genetic alterations is measured as a screen for potential anti-cancer activity. Selected strains with alterations in DNA damage repair or cell cycle control were exposed to compounds and growth inhibition was measured relative to vehicle treated controls. The strain used in this assay is sgs1

Compound	growth inhibition (at 1.2 µM) [%]	growth inhibition (at 3.7 µM) [%]	growth inhibition (at 11.0 µM)	growth inhibition (at 33.0 µM)	growth inhibition (at 100.0 µM)
COC1C=COC2(C)Oc3c(C)c(O)c4c(c3C2=O)/C(=N/C2CCC(O)OC2C)C=C(NC(=O)/C(C)=C\C(=O)C2CC2C(O)C(C)C(O)C(C)C(OC(C)=O)C1C)C4=O (stereo not given)	0	-76	3%	37%	89% (active)
CN(C)CCOc1ccc2c(c1)C/C(=C/c1ncc([N+](=O)[O-])n1C)C2=O	29	52	65%	70% (active)	81% (active)
CC(=O)Nc1ccc2c(c1)C(=Nc1ccc(C(=O)O)cc1)c1ccccc1-2	-1	2	9%	25%	95% (active)
CN(C)CCn1c2c3ccccc3ccc2c2oc(=O)c3ccccc3c21	12	16	50%	93% (active)	92% (active)
CCOC(=O)c1cc([N+](=O)[O-])cc([N+](=O)[O-])c1Sc1ncnc2nc[nH]c12	-11	-5	2%	74% (active)	96% (active)
CSC(=S)Nc1cccc(C)n1	-47	-49	-32%	-6%	62%
COC1=CC(=O)C(C2(OC(C)C)OC(=O)C(Cl)=C2Cl)=CC1=O (stereo not given)	2	37	99% (active)	99% (active)	99% (active)
CCC(C)COC(=O)c1ccc(N=Cc2ccc(C=Nc3ccc(C(=O)OCC(C)CC)cc3)cc2)cc1 (stereo not given)	-2	-2	2%	7%	11%
